The panel holds about 83,000 compounds, 20% with a hit somewhere; the sample as a whole holds those more often.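 For each line, cells grew in 96-well plates with the test compound present at a single concentration for 48 hours.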 Activity calls are given as the source filed them. The calls were made as follows: active = growth percent below 10; inactive = the rest.
Tests used:
Assay in all cases: NCI-60 one-dose screen, 48 h (100 = growth as untreated, 0 = no growth, -100 = all killed)
Conditions in all cases: 10 µM
SR leukemia = tested on: SR leukemia
RPMI-8226 leukemia = tested on: RPMI-8226 leukemia
OVCAR-8 ovarian = tested on: OVCAR-8 ovarian
OVCAR-5 ovarian = tested on: OVCAR-5 ovarian
OVCAR-4 ovarian = tested on: OVCAR-4 ovarian
SK-OV-3 ovarian = tested on: SK-OV-3 ovarian
IGROV1 ovarian = tested on: IGROV1 ovarian
OVCAR-3 ovarian = tested on: OVCAR-3 ovarian
HS 578T breast = tested on: HS 578T breast
NCI/ADR-RES ovarian = tested on: NCI/ADR-RES ovarian
T-47D breast = tested on: T-47D breast
BT-549 breast = tested on: BT-549 breast
MDA-MB-435 melanoma = tested on: MDA-MB-435 melanoma
SW-620 colon = tested on: SW-620 colon
MCF7 breast = tested on: MCF7 breast
HCT-116 colon = tested on: HCT-116 colon
KM12 colon = tested on: KM12 colon
HCC-2998 colon = tested on: HCC-2998 colon

Measured: growth

Cc1cc(=O)oc2cc(OCc3cn(CC(O)CO)nn3)ccc12 (stereo unspecified)
inactive: SR leukemia 97.9% | RPMI-8226 leukemia 92.9% | OVCAR-8 ovarian 103% | OVCAR-5 ovarian 113% | OVCAR-4 ovarian 116% | SK-OV-3 ovarian 100% | IGROV1 ovarian 107% | OVCAR-3 ovarian 117% | HS 578T breast 27% | NCI/ADR-RES ovarian 105% | T-47D breast 86.8% | BT-549 breast 97.5% | MDA-MB-435 melanoma 116% | SW-620 colon 74% | MCF7 breast 109% | HCT-116 colon 98.8% | KM12 colon 111%

CN(C)c1ccc2cc(-c3cc4c(oc3=O)-c3ccccc3OC4O)c(=O)oc2c1 (stereo unspecified)
active: SR leukemia -12.7% | RPMI-8226 leukemia -9.42% | OVCAR-5 ovarian -9.51% | IGROV1 ovarian -28.7% | OVCAR-3 ovarian -30% | HS 578T breast -7.78% | NCI/ADR-RES ovarian 0.415% | T-47D breast -12.3% | BT-549 breast -17.4% | MDA-MB-435 melanoma -23.8% | KM12 colon -37.7%
inactive: OVCAR-8 ovarian 13.6% | OVCAR-4 ovarian 26% | SK-OV-3 ovarian 28.8% | SW-620 colon 17.1% | MCF7 breast 18.7% | HCT-116 colon 12.8%

COc1cc(/C=C/C(=O)c2cc(-c3ccccc3)ccc2O)cc(OC)c1OC
inactive: SR leukemia 43.4% | RPMI-8226 leukemia 12.3% | OVCAR-8 ovarian 60.8% | OVCAR-5 ovarian 93.1% | OVCAR-4 ovarian 68% | SK-OV-3 ovarian 71.3% | IGROV1 ovarian 83% | OVCAR-3 ovarian 77.2% | HS 578T breast 82.3% | NCI/ADR-RES ovarian 69.4% | T-47D breast 43.4% | BT-549 breast 88.8% | MDA-MB-435 melanoma 55.4% | SW-620 colon 81.9% | MCF7 breast 47% | HCT-116 colon 61.3% | HCC-2998 colon 97% | KM12 colon 78.6%

FC(F)(F)c1ccc(-c2cnc(Br)nc2NC2CCCCCC2)cc1
active: RPMI-8226 leukemia -4.63%
inactive: SR leukemia 51% | OVCAR-8 ovarian 24.1% | OVCAR-5 ovarian 63.2% | OVCAR-4 ovarian 22.6% | SK-OV-3 ovarian 71.6% | IGROV1 ovarian 36.1% | OVCAR-3 ovarian 10.8% | HS 578T breast 53.4% | NCI/ADR-RES ovarian 77.9% | T-47D breast 19.3% | BT-549 breast 56.6% | MDA-MB-435 melanoma 20.4% | SW-620 colon 28.2% | MCF7 breast 27.1% | HCT-116 colon 20.3% | HCC-2998 colon 72.1% | KM12 colon 25%

O=C(O)CN1C(=O)C=CC1=O
inactive: SR leukemia 109% | RPMI-8226 leukemia 106% | OVCAR-8 ovarian 108% | OVCAR-5 ovarian 101% | OVCAR-4 ovarian 115% | SK-OV-3 ovarian 105% | IGROV1 ovarian 100% | OVCAR-3 ovarian 104% | HS 578T breast 107% | NCI/ADR-RES ovarian 111% | T-47D breast 101% | BT-549 breast 114% | MDA-MB-435 melanoma 106% | SW-620 colon 107% | MCF7 breast 102% | HCT-116 colon 107% | HCC-2998 colon 107% | KM12 colon 102%

C(=C\c1nc2ccccc2s1)/c1ccc(N2CCOCC2)s1
active: T-47D breast 1.72%
inactive: SR leukemia 26.3% | RPMI-8226 leukemia 62.9% | OVCAR-8 ovarian 97.6% | OVCAR-5 ovarian 112% | OVCAR-4 ovarian 72.9% | SK-OV-3 ovarian 98.7% | IGROV1 ovarian 100% | OVCAR-3 ovarian 85.8% | HS 578T breast 112% | NCI/ADR-RES ovarian 69.9% | BT-549 breast 89.5% | MDA-MB-435 melanoma 64.9% | SW-620 colon 101% | MCF7 breast 80.2% | HCT-116 colon 55.4% | KM12 colon 48.6%

COc1ccccc1Cn1cc2c(c1-c1ccccc1)CCc1cnoc1-2
inactive: SR leukemia 26.3% | RPMI-8226 leukemia 38.8% | OVCAR-8 ovarian 56% | OVCAR-5 ovarian 77.2% | OVCAR-4 ovarian 61.4% | SK-OV-3 ovarian 19.1% | IGROV1 ovarian 44.8% | NCI/ADR-RES ovarian 21.3% | T-47D breast 29.4% | BT-549 breast 46.9% | SW-620 colon 16.8% | MCF7 breast 19.3% | HCC-2998 colon 81% | KM12 colon 29.5%
active: OVCAR-3 ovarian 6.99% | HS 578T breast 9.97% | MDA-MB-435 melanoma -21.3%

COc1ccc(C(=O)/C=C/c2cc(-c3ccc(OC)c(OC)c3)n[nH]2)cc1OC
active: SR leukemia 4.7% | RPMI-8226 leukemia -45.9% | OVCAR-8 ovarian -22.8% | OVCAR-5 ovarian -8.32% | OVCAR-4 ovarian -38.9% | IGROV1 ovarian -32.7% | OVCAR-3 ovarian -42% | NCI/ADR-RES ovarian 4.63% | T-47D breast -7.46% | BT-549 breast -60.1% | MDA-MB-435 melanoma -33.1% | SW-620 colon -48.8% | MCF7 breast 4.18% | HCC-2998 colon -85.8% | KM12 colon -74.1%
inactive: SK-OV-3 ovarian 41.2% | HS 578T breast 46.6%

CC(=O)N(O)c1ccc(/C=C/c2ccccc2)cc1
active: SR leukemia 9.19% | SK-OV-3 ovarian 9.48% | IGROV1 ovarian -14%
inactive: RPMI-8226 leukemia 46.8% | OVCAR-8 ovarian 32.1% | OVCAR-5 ovarian 33.1% | OVCAR-4 ovarian 54.7% | OVCAR-3 ovarian 42% | HS 578T breast 61.7% | NCI/ADR-RES ovarian 22.6% | T-47D breast 20.5% | BT-549 breast 43.5% | MDA-MB-435 melanoma 55.1% | SW-620 colon 23.3% | MCF7 breast 16.7% | HCC-2998 colon 14.3% | KM12 colon 47.9%
